These results are taken from PubChem BioAssay (NCI).

Assay [1] is described as follows: NCI Yeast Anticancer Drug Screen. Data for the rad50 strain (AID 155).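 Further: 0% = growth of vehicle-only cultures of the same strain.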 The settings on record: S. cerevisiae rad50 strain growth inhibition, hits give high values. The essentials: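 A DNA repair-deficient yeast mutant serves as the test organism; compound-induced growth inhibition is calculated against vehicle-treated cells.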
Assay [2] can be described thus: NCI Yeast Anticancer Drug Screen. Data for the mec2-1 strain (AID 157). Particulars: S. cerevisiae mec2-1 strain, hits give high values. An outline of the steps:
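Mutant yeast (mec2-1) grown with compound; growth inhibition relative to vehicle control reported.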

A short description of assay [3]: NCI Yeast Anticancer Drug Screen. Data for the sgs1 mgt1 strain (AID 161).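 Further: 0% = growth of cultures given vehicle only.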 The settings on record: S. cerevisiae sgs1 mgt1 strain, hits give high values. The essentials: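 Growth of a repair-deficient yeast mutant was monitored after compound treatment and expressed as inhibition relative to vehicle-treated cultures.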
Assay [4] is described as follows: NCI Yeast Anticancer Drug Screen. Data for the cln2 rad14 strain (AID 165).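 Further: 0% = growth equal to vehicle treated cultures.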 The settings on record: S. cerevisiae cln2 rad14 strain, hits give high values. An outline of the steps:
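Readout is yeast growth inhibition versus vehicle-treated controls, using a strain with cln2 and rad14 alterations exposed to compound.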

Assay [5] is described as follows: NCI Yeast Anticancer Drug Screen. Data for the bub3 strain (AID 167). The settings on record: S. cerevisiae bub3 mutant strain, hits give high values. The essentials:
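Inhibition values come from growth of compound-treated mutant yeast normalised to vehicle-treated controls.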

Assay [6] can be described thus: NCI Yeast Anticancer Drug Screen. Data for the mlh1 rad18 strain (AID 175). The settings on record: S. cerevisiae mlh1 rad18 strain growth inhibition, hits give high values. The essentials:
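Genetically defined yeast (DNA repair-deficient) exposed to compounds; growth inhibition determined relative to vehicle.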

The mark [7] stands for this setting: at 5.0 µM (retest, dose inferred, filed as 0.5).
The mark [8] stands for this setting: at 50.0 µM (retest, dose inferred, filed as 5.0).

About 79,000 compounds went through this panel and 15% of them were active in at least one assay; those are over-represented in the sample as a whole. Values without a mark were called inactive. The source made the active and inactive calls. No stated cut-off is given here; in the data, active means growth inhibition above about 70%; inactive means the rest.

With `CCC(C)(C)c1ccc(OCCO)c([N+](=O)[O-])c1`, the growth inhibition was 10% in assay [1] (setting [7]); 70% (active) in assay [1] (setting [8]); 77.3% (active) in assay [1] (at 50.0 µM); 8% in assay [2] (setting [7]); 71% (active) in assay [2] (setting [8]); 0.1% in assay [2] (at 50.0 µM). The growth inhibition in assay [3] (setting [7]) is 15%; in assay [3] (setting [8]), 92% (active); in assay [3] (at 50.0 µM) it was 74% (active); in assay [4] (setting [7]) it was 13%; in assay [4] (setting [8]) it was 64%; in assay [4] (at 50.0 µM), 25.9%. Moreover, the growth inhibition in assay [5] (setting [7]) was 19%; in assay [5] (setting [8]), 88% (active); in assay [5] (at 50.0 µM), 72.4% (active); in assay [6] (setting [7]), 29%; in assay [6] (setting [8]) it was 90% (active); in assay [6] (at 50.0 µM) it was 56.9%.

In the case of `CCCCCCCCCCCCSC1=C(N)C(=O)c2ccccc2C1=O`, the growth inhibition in assay [1] (setting [7]) is 3%; in assay [1] (setting [8]) it was 2%; in assay [1] (at 50.0 µM), 8.35%; in assay [2] (setting [7]), 0%; in assay [2] (setting [8]), 3%; in assay [2] (at 50.0 µM), 11.1%. Moreover, the growth inhibition in assay [3] (setting [7]) is 8%; in assay [3] (setting [8]), -5%; in assay [3] (at 50.0 µM), -9.05%; in assay [4] (setting [7]), -3%; in assay [4] (setting [8]) it was 0%; in assay [4] (at 50.0 µM) it was 32.3%. The growth inhibition in assay [5] (setting [7]) is -1%; in assay [5] (setting [8]), -1%; in assay [5] (at 50.0 µM), 11.3%; in assay [6] (setting [7]), 0%; in assay [6] (setting [8]), 5%; in assay [6] (at 50.0 µM), 53%.

Regarding `Cc1cc(Cl)n2c(nc3ccccc32)c1C#N`, the growth inhibition in assay [1] (setting [7]) was 13%; in assay [1] (setting [8]) it was 90% (active); in assay [1] (at 50.0 µM), 98.2% (active); in assay [2] (setting [7]) it was 23%; in assay [2] (setting [8]), 97% (active); in assay [2] (at 50.0 µM) it was 98.5% (active). Also, the growth inhibition was 16% in assay [3] (setting [7]); 94% (active) in assay [3] (setting [8]); 99% (active) in assay [3] (at 50.0 µM); 2% in assay [4] (setting [7]); 89% (active) in assay [4] (setting [8]); 96.8% (active) in assay [4] (at 50.0 µM). The growth inhibition in assay [5] (setting [7]) was 18%; in assay [5] (setting [8]), 92% (active); in assay [5] (at 50.0 µM) it was 98% (active); in assay [6] (setting [7]) it was 28%; in assay [6] (setting [8]), 94% (active); in assay [6] (at 50.0 µM), 98.3% (active).

For `c1cc2cc(Cc3ccc4[nH]ccc4c3)ccc2[nH]1`, the growth inhibition is 21% in assay [1] (setting [7]); 26% in assay [1] (setting [8]); 12.2% in assay [1] (at 50.0 µM); 21% in assay [2] (setting [7]); 36% in assay [2] (setting [8]); 11.4% in assay [2] (at 50.0 µM). Besides, the growth inhibition in assay [3] (setting [7]) is 25%; in assay [3] (setting [8]), 19%; in assay [3] (at 50.0 µM) it was 13%; in assay [4] (setting [7]), 16%; in assay [4] (setting [8]), 10%; in assay [4] (at 50.0 µM) it was -1.1%. The growth inhibition was 12% in assay [5] (setting [7]); 16% in assay [5] (setting [8]); 43.2% in assay [5] (at 50.0 µM); 32% in assay [6] (setting [7]); 41% in assay [6] (setting [8]); 92.2% (active) in assay [6] (at 50.0 µM).

As to `COC12C(COC(N)=O)C3=C(C(=O)C(C)=C(N)C3=O)N1CC1C2N1C(=O)/C=C/c1ccccc1` (stereo not drawn), the growth inhibition is 11% in assay [1] (setting [7]); 72% (active) in assay [1] (setting [8]); 73.7% (active) in assay [1] (at 50.0 µM); 13% in assay [2] (setting [7]); 82% (active) in assay [2] (setting [8]); 70.7% (active) in assay [2] (at 50.0 µM). Besides, the growth inhibition in assay [3] (setting [7]) was 24%; in assay [3] (setting [8]) it was 87% (active); in assay [3] (at 50.0 µM), 85.7% (active); in assay [4] (setting [7]), 3%; in assay [4] (setting [8]) it was 80% (active); in assay [4] (at 50.0 µM) it was 75.7% (active). Further, the growth inhibition is 2% in assay [5] (setting [7]); 66% in assay [5] (setting [8]); 72.4% (active) in assay [5] (at 50.0 µM); 27% in assay [6] (setting [7]); 90% (active) in assay [6] (setting [8]); 87% (active) in assay [6] (at 50.0 µM).

Regarding `CCCCCCCCCCCCNC(=O)OCC(C)O` (stereo not drawn) (tested in a mixture with another compound), the growth inhibition is 95% (active) in assay [1] (setting [7]); 97% (active) in assay [1] (setting [8]); 98.2% (active) in assay [1] (at 50.0 µM); 76% (active) in assay [2] (setting [7]); 93% (active) in assay [2] (setting [8]); 96.6% (active) in assay [2] (at 50.0 µM). Moreover, the growth inhibition in assay [3] (setting [7]) was 96% (active); in assay [3] (setting [8]) it was 98% (active); in assay [3] (at 50.0 µM), 98.9% (active); in assay [4] (setting [7]) it was 81% (active); in assay [4] (setting [8]), 88% (active); in assay [4] (at 50.0 µM), 97.9% (active). The growth inhibition was 84% (active) in assay [5] (setting [7]); 74% (active) in assay [5] (setting [8]); 99.4% (active) in assay [5] (at 50.0 µM); 93% (active) in assay [6] (setting [7]); 91% (active) in assay [6] (setting [8]); 98.5% (active) in assay [6] (at 50.0 µM).
